The target of test [1] is Peroxisome proliferator-activated receptor delta (Homo sapiens) (UniProt Q03181). Put plainly: qHTS assay for small molecule agonists of peroxisome proliferator-activated receptor delta signaling (AID 588534; calls by dose curve;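 also: 0% = DMSO basal wells and 100% = positive control agonist at 10 µM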). The essentials: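 Reporter cells were plated and held 5 hrs at 37 C before compounds were added. After 18 hrs at 37 C, CCF4 dye was loaded for 2 hrs at RT and fluorescence measured.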

Test [2] in a line: qHTS assay for small molecule antagonists of peroxisome proliferator-activated receptor delta signaling (AID 588535).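 Also: cells co-treated with a PPAR-delta agonist as stimulator during compound exposure.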 The settings on record: HEK293T PPARd-UAS-bla, beta-lactamase FRET ratio, 18 h; 460 nm channel. In a few lines: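 Cells were seeded at 4000 per well in assay medium containing 2% charcoal/dextran FBS and held 5 hrs at 37 C. Compounds were then added for 18 hrs. CCF4 substrate was applied for 2 hrs at room temperature before fluorescence reading.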

Test [3] concerns the target Peroxisome proliferator-activated receptor gamma (Homo sapiens) (UniProt P37231). In words: qHTS assay for small molecule agonists of peroxisome proliferator-activated receptor gamma signaling (AID 588536; active = well fitted curve in the direction sought with a large enough effect in the signal ratio, with a control signal flat, not every such curve was filed as active; the % refers to the signal ratio;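 also: 0% = DMSO basal wells and 100% = rosiglitazone at 2 µM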). The essentials: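 GeneBLAzer PPAR-gamma-UAS-bla HEK293 cells in 1% charcoal/dextran-treated FBS medium were treated 16 h at 37 C with compounds. Beta-lactamase activity was read by CCF4 ratio (460/530 nm). Response was normalized to 2 uM rosiglitazone (100%) and DMSO, then Hill-fitted for EC50 and efficacy.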

For test [4] the target is unchanged. In words: qHTS assay for small molecule antagonists of peroxisome proliferator-activated receptor gamma signaling (AID 588537; active = well fitted inhibition curve with a large enough effect in the signal ratio, with a control signal flat, not every such curve was filed as active; the % refers to the signal ratio;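 also: reporter cells co-stimulated with 50 nM rosiglitazone agonist during compound treatment; % of control where 0% means no effect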). The essentials: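 Step one: plate 3000 HEK293 UAS-bla cells per well in medium with 1% stripped serum and hold 6-6.5 h at 37 C. Step two: add compound and 50 nM agonist for 16 h. Step three: CCF4 loading, fluorescence read.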
Test [5] concerns the target Vitamin D3 receptor (Homo sapiens) (UniProt P11473). In words: qHTS assay for small molecule antagonists of vitamin D receptor signaling (AID 588541; calls by dose curve;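 also: receptor activated by calcitriol during compound treatment; series mostly up to about 77 µM; % is scaled to controls: 0 for no effect and ±100 for the full control effect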). The essentials: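 VDR-UAS-bla HEK293T cells in 2% charcoal-stripped FBS were stimulated with 1-alpha,25-dihydroxyvitamin D3 (3 nM final) plus compound for 16 h at 37 C. The beta-lactamase CCF4 readout was normalized to 50 nM agonist and DMSO, and Hill fits gave IC50.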

For test [6] the target is unchanged. Put plainly: qHTS assay for small molecule agonists of vitamin D receptor signaling (AID 588543; calls by dose curve;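 also: 0% = DMSO basal and 100% = reference agonist control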). In a few lines: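 β-lactamase reporter, VDR-UAS-bla HEK293T, agonist mode. Cells plated 5 h at 37 °C, compound titration 16 h at 37 °C, CCF4 dye 2 h RT, ratio 460/530 nm. Hill fit → EC50, efficacy vs 50 nM 1α,25-(OH)2D3.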
Test [7] has as its target Thyroid hormone receptor beta (Homo sapiens) (UniProt P10828). In words: qHTS assay for small molecule antagonists of thyroid hormone receptor beta signaling (AID 588547; active = well fitted inhibition curve with a large enough effect in the signal ratio, with a control signal flat, not every such curve was filed as active; the % refers to the signal ratio;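 also: cells stimulated with 0.4 nM T3 agonist during compound exposure; series mostly up to about 77 µM; % is scaled to controls: 0 for no effect and ±100 for the full control effect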). The settings on record: TR-UAS-bla HEK293, beta-lactamase ratio, antagonist mode, 18 h. The essentials:
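TR-UAS-bla GripTite HEK293 cells in 2% charcoal/dextran FBS medium; compounds 0.59 nM to 92 uM with T3 at 0.4nM final, 18 h at 37 C. Beta-lactamase read by CCF4 fluorescence (460/530 nm); Hill fits gave IC50 and efficacy.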

The nature of test [8]: qHTS assay for environmental chemicals that activate the Aryl hydrocarbon Receptor (AhR) signaling pathway (AID 651777). Also: % of control where 0% means no effect; nearly all actives have a fitted effect of over 15% in size. To be noted: 1A2-DRE human hepatoma cells, luciferase, 24 h; activation: stronger effect = higher value. The essentials:
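Induction of CYP1A2 transcription through AhR is detected by luciferase in 1A2-DRE hepatoma cells. Compounds or DMSO act for 24 hr at 37 C before a 30 min One-Glo step at room temperature.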

For test [9], the target named is Peroxisome proliferator-activated receptor alpha (Homo sapiens) (UniProt Q07869). In words: qHTS assay for small molecule agonists of the peroxisome proliferator-activated receptor alpha (PPARalpha) signaling pathway (AID 651778). Also: % of control where 0% means no effect. The settings on record: PathHunter PPARalpha complementation, chemiluminescence, 6 h; max response: stronger effect = higher value. The essentials: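 Enzyme-fragment complementation assay in which ligand-bound PPARalpha translocates and forms an active enzyme that generates chemiluminescence. Cells were plated overnight, exposed to compound for 6 hr at 37 C, and then given detection reagent for 60 min at room temperature.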

A short description of test [10]: qHTS assay for small molecule agonists of the antioxidant response element (ARE) signaling pathway measured by Nrf2-dependant transcriptional activity (AID 720636; active = well fitted curve in the direction sought with a large enough effect in the repeat runs; an effect the other way counts as inactive or inconclusive;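 also: HepG2 cells with an ARE-driven luciferase reporter; % of control where 0% means no effect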). In a few lines:
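We exposed ARE-luc HepG2 cells, seeded in assay medium with 1% dialyzed FBS and allowed 6 hr to adhere, to test compounds overnight (16 hr, 37 C) before measuring luciferase with ONE-Glo.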

Test [11] in a line: qHTS assay for small molecule agonists of the antioxidant response element (ARE) signaling pathway measured by Nrf2-dependant transcriptional activity - cell viability counter screen (AID 720653; active = well fitted curve in the direction sought with a large enough effect in the repeat runs; an effect the other way counts as inactive or inconclusive; also: % is scaled to controls: 0 for no effect and ±100 for the full control effect). To be noted: ARE-bla HepG2 viability, CellTiter-Glo ATP luminescence, 16 h; max response: stronger effect = lower value. In a few lines: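 ARE-bla HepG2 cells treated with compounds for 16 h at 37C; this counter screen measures viability as intracellular ATP by CellTiter-Glo luminescence after 30 min at room temperature.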

Test [12] in a line: qHTS assay for cell viability of HEK293 cells (AID 743288). Also: % is scaled to controls: 0 for no effect and ±100 for the full control effect; nearly all actives have a fitted effect of over 50% in size. The settings on record: ATP luminescence (CellTiter-Glo), 18 h; max response: stronger effect = lower value. The essentials: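 Environmental chemicals tested in qHTS format against parental HEK293 cells; 18 h treatment, 37 C; read-out ATP luminescence (CellTiter-Glo), 30 min RT development.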
The nature of test [13]: qHTS assay for cell viability of the p53RE-bla HCT-116 cell line (AID 743292). Also: % is scaled to controls: 0 for no effect and ±100 for the full control effect; nearly all actives have a fitted effect of over 55% in size. The essentials:
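In this qHTS counter-screen, metabolically competent p53RE-bla HCT-116 cells were counted via their ATP content. Compounds were applied for 16 h at 37 C and luciferase-coupled luminescence was measured.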

The target in test [14] is Nuclear receptor subfamily 1 group I member 2 (Rattus norvegicus) (UniProt Q9R1A7). Put plainly: qHTS assay for small molecule activators of the rat pregnane X receptor (rPXR) signaling pathway (AID 651751; call rule not given here; also: 0% is about no effect). To be noted: rPXR reporter cells, luciferase (One-Glo), 24 h.
The target in test [15] is Glucocorticoid receptor (Homo sapiens) (UniProt P04150). Put plainly: qHTS assay for small molecule agonists of glucocorticoid receptor signaling (AID 588532; active = well fitted curve in the direction sought with a large enough effect in the signal ratio, with a control signal flat; the % refers to the signal ratio;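 also: 100% = dexamethasone at 0.1 µM and 0% = DMSO only wells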). The settings on record: HeLa MMTV-bla, beta-lactamase ratio, agonist, 18 h; activation: stronger effect = higher value, percent of dexamethasone control, DMSO zero. The essentials:
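HeLa GRE-bla reporter cells; 18 h compound exposure at 37 C; 2 h CCF4 loading at room temperature; fluorescence at 460 and 530 nm; EC50 by Hill equation.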

The target in test [16] is Retinoic acid receptor RXR-alpha (Homo sapiens) (UniProt P19793). In words: qHTS assay for small molecule agonists of retinoid X receptor alpha signaling (AID 588544; calls by dose curve; also: potency is read from the fitted curve at half-maximal effect;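 as to activation: 0% = DMSO basal wells and 100% = reference agonist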).
Test [17] can be described thus: qHTS assay for small molecule activators of the p53 signaling pathway (AID 651743; active = well fitted activation curve with a large enough effect in the signal ratio, not every such curve was filed as active; the % refers to the signal ratio; also: series mostly up to about 92 µM; % of control where 0% means no effect). The settings on record: HCT-116 p53RE-bla, beta-lactamase FRET ratio, 16 h; activation: stronger effect = higher value. The essentials:
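HCT-116 p53RE-bla, 4,000 cells/well; 5 h settle; cpd/DMSO 16 h, 37 C; LiveBLAzer B/G 2 h RT; fluorescence intensity.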

Test [18] in a line: qHTS assay for small molecule antagonists of retinoid X receptor alpha signaling (AID 588546; active = well fitted inhibition curve with a large enough effect in the signal ratio, with a control signal flat, not every such curve was filed as active; the % refers to the signal ratio;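 also: cells stimulated with 9-cis-retinoic acid as agonist; % is scaled to controls: 0 for no effect and ±100 for the full control effect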). The settings on record: HEK293T RXRa-UAS-bla, beta-lactamase ratio, antagonist mode; measured here: W530 green channel, cytotoxicity proxy. In a few lines:
(§1)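 Beta-lactamase reporter inhibition, read as CCF4 fluorescence ratio (ex 405, em 460/530 nm) after 2 h at RT. HEK293T UAS-bla cells, 2500/well, were stimulated with 9-cis-RA at 500 or 100 nM final alongside test compound for 18 h at 37 C.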

The target in test [19] is Retinoic acid receptor RXR-alpha (Homo sapiens) (UniProt P19793). The test is described as above. The settings on record: HEK293T RXRa-UAS-bla, beta-lactamase ratio, antagonist mode. The essentials: as §1
In test [20] the target is Thyroid hormone receptor beta (Homo sapiens) (UniProt P10828). Put plainly: qHTS assay for small molecule agonists of thyroid hormone receptor beta signaling (AID 588545; calls by dose curve;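 also: 0% = DMSO only and 100% = 10 nM T3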). The essentials:
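Compounds were tested as agonists in TR-UAS-bla-GripTite HEK 293 cells. After 18 hrs at 37 C, CCF4 substrate was added and fluorescence read after 2 hrs at room temperature.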

The results in this text go back to PubChem BioAssay (NCATS).

Inconclusive results are not listed. The source made the active and inactive calls. Unless noted, calls follow the shape of the dose curve; as a rule, active = well fitted curve in the direction sought with a large enough effect; inconclusive = small, poorly fitted or top-dose-only effect, or another doubt; inactive = no such curve, though single readings can be large; an effect the other way counts as inactive or inconclusive.

Vitamin D3 receptor (Homo sapiens), sequence (P11473 whole entry, looked up): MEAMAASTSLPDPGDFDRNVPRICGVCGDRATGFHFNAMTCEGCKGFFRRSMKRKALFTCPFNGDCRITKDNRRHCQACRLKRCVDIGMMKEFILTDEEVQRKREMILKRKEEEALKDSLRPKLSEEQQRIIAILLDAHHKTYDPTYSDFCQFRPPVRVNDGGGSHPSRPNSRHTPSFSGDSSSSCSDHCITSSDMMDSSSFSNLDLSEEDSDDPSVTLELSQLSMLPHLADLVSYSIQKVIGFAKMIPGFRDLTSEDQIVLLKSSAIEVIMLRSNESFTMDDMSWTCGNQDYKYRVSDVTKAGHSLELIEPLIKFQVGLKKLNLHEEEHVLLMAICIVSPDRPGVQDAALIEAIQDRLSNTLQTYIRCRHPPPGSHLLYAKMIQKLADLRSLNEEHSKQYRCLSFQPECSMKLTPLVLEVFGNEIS
Peroxisome proliferator-activated receptor gamma (Homo sapiens), sequence (P37231 whole entry, looked up): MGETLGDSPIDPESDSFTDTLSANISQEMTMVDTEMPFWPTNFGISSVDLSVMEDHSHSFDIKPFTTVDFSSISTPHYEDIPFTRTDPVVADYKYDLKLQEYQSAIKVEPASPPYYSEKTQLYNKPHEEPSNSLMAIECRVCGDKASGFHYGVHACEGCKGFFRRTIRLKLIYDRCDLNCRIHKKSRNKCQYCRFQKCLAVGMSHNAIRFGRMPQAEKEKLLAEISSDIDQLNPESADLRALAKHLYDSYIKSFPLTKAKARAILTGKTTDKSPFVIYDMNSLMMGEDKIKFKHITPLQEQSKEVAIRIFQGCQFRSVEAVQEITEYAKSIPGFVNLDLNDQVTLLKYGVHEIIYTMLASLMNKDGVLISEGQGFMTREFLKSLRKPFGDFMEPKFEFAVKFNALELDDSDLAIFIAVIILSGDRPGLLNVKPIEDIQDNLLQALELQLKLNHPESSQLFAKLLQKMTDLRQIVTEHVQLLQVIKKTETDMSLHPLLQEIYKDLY
Peroxisome proliferator-activated receptor delta (Homo sapiens), sequence (Q03181 whole entry, looked up): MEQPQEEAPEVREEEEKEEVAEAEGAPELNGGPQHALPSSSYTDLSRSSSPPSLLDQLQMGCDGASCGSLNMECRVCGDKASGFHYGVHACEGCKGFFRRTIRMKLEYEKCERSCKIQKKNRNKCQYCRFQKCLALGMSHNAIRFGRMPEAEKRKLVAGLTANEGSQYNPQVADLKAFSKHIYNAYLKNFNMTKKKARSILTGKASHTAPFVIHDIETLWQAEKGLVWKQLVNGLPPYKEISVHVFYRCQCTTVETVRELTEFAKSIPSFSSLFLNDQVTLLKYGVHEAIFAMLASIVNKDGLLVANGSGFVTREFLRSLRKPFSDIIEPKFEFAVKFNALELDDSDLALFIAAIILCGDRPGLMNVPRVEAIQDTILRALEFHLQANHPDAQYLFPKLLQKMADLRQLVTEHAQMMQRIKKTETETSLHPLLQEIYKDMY
Peroxisome proliferator-activated receptor alpha (Homo sapiens), sequence (Q07869 whole entry, looked up, the tested form may be a part): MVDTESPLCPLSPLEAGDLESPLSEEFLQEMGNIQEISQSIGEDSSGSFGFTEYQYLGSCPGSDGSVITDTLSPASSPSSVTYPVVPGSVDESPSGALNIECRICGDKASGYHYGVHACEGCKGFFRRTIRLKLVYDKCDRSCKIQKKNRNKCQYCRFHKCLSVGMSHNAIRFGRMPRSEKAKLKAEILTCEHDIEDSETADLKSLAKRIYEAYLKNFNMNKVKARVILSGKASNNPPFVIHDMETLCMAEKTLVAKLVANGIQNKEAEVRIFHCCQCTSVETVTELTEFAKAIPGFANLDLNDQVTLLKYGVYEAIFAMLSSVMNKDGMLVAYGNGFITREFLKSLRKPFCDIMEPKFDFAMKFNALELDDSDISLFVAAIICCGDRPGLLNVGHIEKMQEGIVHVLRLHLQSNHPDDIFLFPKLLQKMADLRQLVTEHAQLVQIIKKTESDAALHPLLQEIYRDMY
Retinoic acid receptor RXR-alpha (Homo sapiens), sequence (P19793 whole entry, looked up): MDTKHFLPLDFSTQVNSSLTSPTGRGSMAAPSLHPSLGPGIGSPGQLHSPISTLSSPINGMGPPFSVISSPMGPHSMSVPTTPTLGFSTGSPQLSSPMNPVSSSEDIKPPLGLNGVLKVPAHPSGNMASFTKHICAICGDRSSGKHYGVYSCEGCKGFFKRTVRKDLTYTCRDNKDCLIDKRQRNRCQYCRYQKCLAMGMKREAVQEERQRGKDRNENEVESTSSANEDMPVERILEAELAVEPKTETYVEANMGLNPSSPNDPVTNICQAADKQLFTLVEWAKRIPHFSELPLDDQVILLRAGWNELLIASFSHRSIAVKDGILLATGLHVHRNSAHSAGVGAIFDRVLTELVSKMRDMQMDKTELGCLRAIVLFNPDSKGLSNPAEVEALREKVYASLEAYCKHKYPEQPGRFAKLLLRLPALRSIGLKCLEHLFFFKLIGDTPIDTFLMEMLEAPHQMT
Glucocorticoid receptor (Homo sapiens), sequence (P04150 whole entry, looked up): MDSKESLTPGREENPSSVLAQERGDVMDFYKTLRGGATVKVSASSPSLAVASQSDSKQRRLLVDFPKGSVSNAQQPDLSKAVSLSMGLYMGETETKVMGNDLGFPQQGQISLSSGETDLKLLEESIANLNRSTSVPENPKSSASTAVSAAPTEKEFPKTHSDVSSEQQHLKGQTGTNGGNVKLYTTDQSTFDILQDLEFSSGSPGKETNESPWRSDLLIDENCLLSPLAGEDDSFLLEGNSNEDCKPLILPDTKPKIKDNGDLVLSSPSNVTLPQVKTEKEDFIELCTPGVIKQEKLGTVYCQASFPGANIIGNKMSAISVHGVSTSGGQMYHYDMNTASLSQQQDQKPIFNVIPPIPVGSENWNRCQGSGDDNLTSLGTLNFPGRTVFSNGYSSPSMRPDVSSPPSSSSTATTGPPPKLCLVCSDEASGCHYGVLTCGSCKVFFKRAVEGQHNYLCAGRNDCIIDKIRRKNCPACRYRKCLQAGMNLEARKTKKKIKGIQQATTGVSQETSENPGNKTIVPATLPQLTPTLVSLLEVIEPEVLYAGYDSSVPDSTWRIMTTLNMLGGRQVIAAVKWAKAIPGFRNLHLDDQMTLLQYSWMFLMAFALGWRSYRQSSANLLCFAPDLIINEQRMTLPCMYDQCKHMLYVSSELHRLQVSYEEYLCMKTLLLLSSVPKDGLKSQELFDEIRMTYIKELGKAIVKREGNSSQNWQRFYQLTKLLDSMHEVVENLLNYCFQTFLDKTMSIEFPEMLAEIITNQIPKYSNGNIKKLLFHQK
Nuclear receptor subfamily 1 group I member 2 (Rattus norvegicus), sequence (Q9R1A7 whole entry, looked up): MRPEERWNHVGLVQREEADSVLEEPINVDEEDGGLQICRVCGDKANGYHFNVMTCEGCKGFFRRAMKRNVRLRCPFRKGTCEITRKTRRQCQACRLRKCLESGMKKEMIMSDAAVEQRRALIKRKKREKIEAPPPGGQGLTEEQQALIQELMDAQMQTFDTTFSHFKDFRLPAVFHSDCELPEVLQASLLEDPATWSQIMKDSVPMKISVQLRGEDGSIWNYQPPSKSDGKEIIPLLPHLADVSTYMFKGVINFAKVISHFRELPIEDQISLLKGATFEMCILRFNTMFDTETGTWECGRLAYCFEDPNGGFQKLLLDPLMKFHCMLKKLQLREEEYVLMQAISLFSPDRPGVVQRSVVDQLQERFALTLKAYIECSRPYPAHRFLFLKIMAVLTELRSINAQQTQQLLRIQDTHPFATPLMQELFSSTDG
Thyroid hormone receptor beta (Homo sapiens), sequence (P10828 whole entry, looked up): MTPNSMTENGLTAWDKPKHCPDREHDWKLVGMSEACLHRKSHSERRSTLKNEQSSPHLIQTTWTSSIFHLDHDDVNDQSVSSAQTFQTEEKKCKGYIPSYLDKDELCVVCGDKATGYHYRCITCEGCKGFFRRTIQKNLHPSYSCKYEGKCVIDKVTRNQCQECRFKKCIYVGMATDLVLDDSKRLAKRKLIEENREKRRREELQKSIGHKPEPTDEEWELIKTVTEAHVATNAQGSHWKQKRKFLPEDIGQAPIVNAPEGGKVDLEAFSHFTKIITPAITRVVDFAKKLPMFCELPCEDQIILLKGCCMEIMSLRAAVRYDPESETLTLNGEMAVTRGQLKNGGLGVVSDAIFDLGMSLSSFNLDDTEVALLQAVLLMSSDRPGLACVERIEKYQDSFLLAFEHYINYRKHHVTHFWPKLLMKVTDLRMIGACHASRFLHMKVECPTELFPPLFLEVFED

For the compound `CCNc1nc(Cl)nc(NC(C)(C)C)n1`, the compound was classed as inactive in test [1] and in [6]. Moreover, the max response is 33.2% in test [2]; 0.909% (inactive) in test [9]; -4.66% (inactive) in test [11]; -13.7% (inactive) in test [12]; 4.19% (inactive) in test [14]. The Potency result in test [3], in [4], in test [5], in [10] and in [13] was “inactive” throughout. For the same compound, the activity change % (negative = inhibition) in test [7] was -28% (inactive). Moreover, the activation in [8] is 6.82% (inactive).

For `CCC[CH2][Sn]([Cl])([CH2]CCC)[CH2]CCC`, the activation in test [15] was -5.41% (inactive); in test [8], 8.68% (inactive). Also, the Potency in test [16] was 398 nM (active). In addition, the max response in test [9] is 2.3% (inactive).

Take `COP(=O)(OC)SCn1c(=O)oc2cc(Cl)cnc21`: the result in test [1] and in [6] was inactive. In addition, the Potency entry in [3], in [10] and in test [13] was “inactive” throughout. The activation in [17] was 13.8% (inactive). In addition, the max response in test [9] is -1.8% (inactive); in test [11] it was -47.9% (inactive); in [12] it was -26% (inactive); in [14] it was -7.83% (inactive).

`COc1cc(OC)nc(NC(=O)NS(=O)(=O)c2ncccc2OCC(F)(F)F)n1`: the activation in [15] was 3.36% (inactive); in [17], -0.487% (inactive); in [8], 1.59% (inactive). Further, the compound was classed as inactive in test [1] and in test [6]. Further, the max response in test [2] was -5.67%; in [18] it was -1.53%; in test [19] it was -28.8% (inactive); in [9] it was -0.694% (inactive); in test [11], -8.5% (inactive); in [12], -8.98% (inactive). Besides, the max response in test [14] is -1.56% (inactive). Further, the Potency result in test [3], in test [4], in test [5], in test [16], in test [10] and in test [13] was “inactive” each time.

Turning to `CCOc1nc(F)cc2nc(S(=O)(=O)Nc3c(Cl)cccc3Cl)nn12`, the activation in [15] was 0.859% (inactive); in test [8], -0.921% (inactive). The call in test [1] and in test [6] was inactive. For the same compound, the max response in test [2] was 23.2%; in [18], 6.95%; in test [19], -25.7% (inactive); in test [9], -2.41% (inactive); in test [11] it was -9.33% (inactive); in [12] it was -11.2% (inactive). Moreover, the max response in test [14] was 1.99% (inactive). The Potency result in test [4], in [5], in test [16], in test [20], in test [10] and in [13] was “inactive” each time. In test [7], the activity change % (negative = inhibition) is -10.3% (inactive).

For the compound `O=[N+]([O-])Nc1nccn1Cc1ccc(Cl)nc1`, the results for the activation in test [15] and in [17] were 0.289% (inactive) and -1.74% (inactive), respectively. Also, in test [1], the compound was classed as inactive. Also, the max response in [2] is 19.2%; in test [18], -3.06%; in test [19], 5.37% (inactive); in test [9], -0.0433% (inactive); in test [11], -10.2% (inactive); in test [12] it was -8% (inactive). In addition, the max response in test [14] is -4.49% (inactive). Further, the Potency entry in [3], in test [4], in test [5], in [16], in test [20] and in test [10] was “inactive” in each case. Further, in test [13], the Potency result is “inactive”. For the same compound, in test [7], the activity change % (negative = inhibition) is -3.59% (inactive).

Turning to `CC(C)(C)C(O)C(Oc1ccc(-c2ccccc2)cc1)n1cncn1` (centres undefined), the max response is -42.4% in test [2], 1.37% (inactive) in test [9] and -1.48% (inactive) in test [11]. Besides, the Potency result in [3], in test [5], in [20], in test [10] and in [13] was “inactive” each time. In [6], the compound was called inactive. The activity change % (negative = inhibition) in test [7] was -13.8% (inactive). Moreover, the activation was 6.28% (inactive) in test [17] and 0.741% (inactive) in test [8].
